# Assay outcomes as filed in PubChem BioAssay.
# HCMV inh = inhibitors of human cytomegalovirus. activity change, negative = inhibition, % at 57.5 µM. HFF cells, HCMV-luciferase reporter, 72 h; hits give low values. AID 1259415. 4.5% of 410,000 active; in the data active = activity change below about -60%; inconclusive = no clear call, values can overlap the other calls; inactive = above about -39%
#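 Inhibition of viral replication was scored as loss of reporter luminescence in HFFs infected with HCMV-luciferase (MOI 1 PFU/cell) for 72 h; compounds tested at 2 doses, normalized to buffer and Salinomycin controls.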
# Pf growth 96h = inhibits malaria parasite growth, 96 h; 6.9% of 320,000 active; AID 504834; Potency, µM (titrated, usually from 28.7 µM), for inactives: top-dose activity change, negative = inhibition, hits mostly inhibitors; P. falciparum luciferase reporter growth, 96 h; also: potency is read from the fitted curve at half-maximal effect
#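 Luminescence readout: decreased luciferase signal marks inhibited growth of reporter-expressing P. falciparum in infected red cells (2% hematocrit, 0.05% parasitemia final), exposed to compound two generations (96 h, 37 C, 5% CO2).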
# Pf growth 48h = P. falciparum growth inhibition at 48 hours (one generation) | P. falciparum luciferase growth in erythrocytes, 48 h | 5.9% of 310,000 active | Potency, µM (doses to about 28.7 µM), inactives show at the top dose activity change, negative = inhibition, usual class: inhibitors | AID 504832; also: potency is read from the fitted curve at half-maximal effect
#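 Erythrocytes infected with P. falciparum carrying an integrated firefly luciferase reporter (2% hematocrit, 0.1% parasitemia final) were exposed to compounds in RPMI 1640 with 0.5% Albumax at 37 C, 5% CO2. Growth inhibition was scored as reduced luminescence.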
# HCV inhibitor = blocks hepatitis C virus. Huh7.5.1 HCVcc-Cre infection, luciferase reporter, 44 h. Potency, µM (top dose mostly 41.8 µM), inactives show top-dose activity change, negative = inhibition, usual class: inhibitors. 3.4% of 340,000 active; also: potency is read from the fitted curve at half-maximal effect
#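 HCVcc-Cre virus at an moi near 0.5 was added right after compound to cells cultured 4 h from seeding (1,000 cells/well). Luciferase activity was determined 44 h later, 15 min after substrate addition at RT.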
# Marburg entry inh = blocks Marburg virus binding to or entry into cells; AID 540276; Potency, µM (top dose mostly 37.8 µM), without a hit: at the highest dose activity change, negative = inhibition, usual class: inhibitors; Marburg virus pseudotyped entry inhibition, cell reporter; 1.8% of 300,000 active; calls by dose curve; tested in HEK293 cells; also: potency is read from the fitted curve at half-maximal effect
# LASV entry inh = blocks Lassa virus binding to or entry into cells | Lassa virus pseudotype entry inhibition, cell reporter | Potency, µM (series often up to 37.9 µM), for the others: at the top dose activity change, negative = inhibition, most hits filed as inhibitors | 1.2% of 300,000 active | AID 540256; calls by dose curve; tested in HEK293 cells; also: potency is read from the fitted curve at half-maximal effect; nearly all actives have a fitted effect of over 50% in size
# * = called active by the depositor; ? = inconclusive; · = no result shown; [ ] = another dose, or the depositor's remark. Sampled rows, rich in hits. Any-hit rate of the full collection: about 14%. Unless noted, calls follow the shape of the dose curve; as a rule, active = well fitted inhibition curve with a large enough effect; inconclusive = small, poorly fitted or top-dose-only effect, or another doubt; inactive = no such curve, though single readings can be large or run the other way. % is scaled to controls: 0 for no effect and ±100 for the full control effect.
SMILES,HCMV inh,Pf growth 96h,Pf growth 48h,HCV inhibitor,Marburg entry inh,LASV entry inh
O=C(CCc1ccccc1)c1ccc2c(c1)OCCCO2,41,·,?,1%,22%,?
CCOC(=O)C1=CC[C@]2(C)c3c(c4ccccc4n3C)C(=O)C1N2C,-13,?,13µM*,24%,·,·
Cc1c(CC(=O)N2CCCCC2)c(=O)oc2cc(O)ccc12,-1,·,·,·,11%[46.1 µM],22%[46.1 µM]
Cn1cnc(S(=O)(=O)N2CCC(C(=O)N3CCN(c4ccccc4F)CC3)CC2)c1,-16,·,·,·,·,?
CC(CN1c2ccccc2Sc2ccccc21)N(C)C (centres undefined),6,?,?,3%[8.37 µM],1.1µM*,?
CCN(CC)CCCNC(=O)c1c(C)oc2ncnc(N3CCOCC3)c12,27,·,·,·,·,-2%[46.1 µM]
C#CCOCCOCCOCCNc1nc(N2CCN(C(=O)CCCCCCCCCCNC(=O)[C@@H](CCC(=O)O)n3cc(CCCCCN)nn3)CC2)nc(N2CCN(C(=O)CCCCCCCCCCNC(=O)[C@H]([C@@H](C)CC)n3cc(CCCCCN)nn3)CC2)n1,·,1.5µM*,2.1µM*,?,·,·
Cc1ccc(C(=O)N/C(=C\c2ccco2)C(=O)NCCCn2ccnc2)cc1,-34,9.3µM*,40%,6%,9%,14%
CCOCCCNC(=O)c1[nH]c2cc(C)ccc2c1Sc1ccc(Cl)cc1,10,·,·,·,?,2%[46.1 µM]
Cn1c(=O)c2c(nc(SCc3nc(N)nc(N4CCCCC4)n3)n2C)n(C)c1=O,-69*,?,-6%,6%,2%,?
Cc1nn(Cc2ccccc2)c(C)c1NC(=O)c1cc(C(C)C)on1,5,·,·,·,-2%[46.1 µM],-1%[46.1 µM]
Cc1ccc(NC(=O)CCc2c(C)nc3nc(C)nn3c2C)c(Cl)c1,-12,·,·,·,?,?
OC(COc1ccc(CNCCc2ccc(C(F)(F)F)cc2)cc1)CN1CCCCC1 (centres undefined),-80*,10%,2.1µM*,5µM*,?,?
O=C(Cn1c(=O)n2nc(-c3ccccc3)nc2c2ccccc21)Nc1ccccc1C(F)(F)F,24,·,·,·,?,7%[46.1 µM]
Cc1ccc(Cn2ncc3c(N4CCN(C)CC4)ncnc32)cc1,-7,7.4µM*,-12%,?,22%[46.1 µM],-20%
COCCN1C(=O)CSCC1(C)C(=O)NCc1ccccc1 (centres undefined),28,·,·,·,·,·
COc1ccc2c(c1)C(C(Nc1ccc(C)cc1)c1ccc(Cl)cc1)C(=O)N2C (centres undefined),39,·,·,·,·,·
CCOc1ccc(NC(=O)c2nc3nc(C)cc(C(F)F)n3n2)cc1,-5,·,·,·,13%[46.1 µM],-2%[46.1 µM]
Cc1cc(Cl)n2c(nc3cc(F)c(F)cc32)c1C#N,-99*,?,?,?,13µM*,?
COc1cc(NC(=O)COC(=O)/C=C/c2ccccc2Cl)cc(OC)c1,-103*,-15%,1%,-27%,15%,?
Nc1nc(-c2ccccc2)c(N=Nc2cccc3ccccc23)s1,4,?,11%,?,?,-14%
CN(C)/C=N/c1c(C#N)cnn1-c1ccccc1,97,·,·,-8%,0%,-5%
Cc1ccc2[nH]c(C)c([N+](=O)[O-])c2c1,-30,·,·,·,·,·
Fc1ccccc1CSc1nnc(-c2cccnc2)o1,57,?,144%,2%,·,·
N=C(N)SCc1ccc(Cl)cc1Cl,-34,10µM*,?,11µM*,?,?
SMILES,HCMV inh,Pf growth 96h,Pf growth 48h,HCV inhibitor,Marburg entry inh,LASV entry inh
CCOc1ccc(NC(=O)Cn2nnc(C(=O)Nc3ccc(OCC)cc3)c2N)cc1,22,·,·,·,-5%[46.1 µM],-9%[46.1 µM]
CC1(C)CC(=O)C2=C(C1)N=C1c3ccccc3C(=O)C1C2c1ccc(Cl)cc1 (centres undefined),-71*,?,?,13µM*,?,?
COc1ccc(NC(=O)C2CCCN(c3nccc(C)n3)C2)cc1 (centres undefined),48,10µM*,-12%,-1%,?,-6%[46.1 µM]
Cc1nnc2c3ccccc3nc(Nc3cccc(O)c3)n12,0,·,·,·,·,-5%[46.1 µM]
O=C(CCC(=O)N1CCSc2ccccc21)Nc1ccc(F)cc1,17,-1%,-7%,5%,·,·
O=C(Nc1nc2ccc(F)cc2s1)c1nc(S(=O)(=O)Cc2ccccc2F)ncc1Cl,-109*,·,·,·,?,?
O=[N+]([O-])c1sccc1CS(=O)(=O)c1ccccc1,-3,7%,4%,26%,18%[46.1 µM],11%[46.1 µM]
COC(=O)c1sccc1NC(=O)c1ccccc1Br,-23,·,·,?,·,·
CNC(=O)COC(=O)c1ccc([N+](=O)[O-])cc1Cl,7,22%,15%,-6%,0%[46.1 µM],11%
COc1ccc(-c2nc(N/N=C(\C)c3ccc(O)cc3)c3ccccc3n2)cc1,-19,-98%,?,10µM*,·,·
O=C(/C=C/c1ccc(F)cc1)Nc1cccc(S(=O)(=O)N2CCOCC2)c1,-3,·,·,10µM*,?,-27%
O=C(c1cnc(Cl)c(Cl)c1)N1CCN(S(=O)(=O)c2cccs2)CC1,9,·,·,·,·,·
CC1=CC=CN2C[C@H](O)CN=C12,·,·,·,·,12%,·
COC(=O)[C@@]1(C)[C@H]2C(=O)N(C)C(=O)[C@H]2[C@H]2CN=C(SCc3ccc(C#N)cc3)N21,-5,·,·,0.56µM*,·,·
CCN(CC)CCCCCC(=O)Nc1ccccc1C(=O)Nc1ccccc1,0,10µM*,10%,3%,13%,?
C[C@H](NC(=O)[C@H](Cc1ccccc1)n1c(=O)[nH]c2ccccc2c1=O)C(=O)N1CCC(C(=O)O)CC1,-22,?,-2%,11%,·,·
COc1ccc(CCNC(=O)CC(c2ccccc2)c2cc(C)ccc2O)cc1OC (centres undefined),·,1%,?,10µM*,·,·
O=c1ccc(N=Nc2ccccc2)ccc1O,54,13µM*,10µM*,?,-2%[46.1 µM],?
Fc1ccc(NC(=S)Nc2nccs2)cc1,-115*,0.29µM*,13µM*,?,·,·
Cc1ccc(N(CC(=O)NCc2ccc(OC(C)C)cc2)S(=O)(=O)N(C)C)cc1,-4,·,·,·,·,5µM*
O=C(NC1CCN(Cc2ccccc2)CC1)c1[nH]c(C(F)(F)F)nc1-c1ccccc1,2,·,·,·,·,·
COc1ccc(-c2cc3ccccc3oc2=O)cc1NC(=O)c1ccc([N+](=O)[O-])o1,-66*,2.6µM*,?,?,-29%,-22%
